Assay results published in ChEMBL document CHEMBL4513216, “Probing the Open Global Health Chemical Diversity Library for Multistage-Active Starting Points for Next-Generation Antimalarials” (ACS Infect Dis, 2020).
Out of some 69,000 compounds screened, about 8,600 (12%) showed an effect of 50% or more. This excerpt belongs to a sample that is enriched for strong results.

Each molecule was assayed on Plasmodium berghei (assay: Screen against P. berghei liver stage (PbLuc), transformed with Luciferase, at 10uM). Settings: tested at 10 uM.
Format: functional, HepG2
Work on `O=C(COC1CCCC1)NCCc1noc(-c2ccccn2)n1` yielded an INHIBITION of -13.1%.
`NC(=O)CNC(c1ccccc1)c1ccccc1` was tested, and the INHIBITION was 6.67%.
For `Cn1ccnc1C1CCCN(C(=O)c2ccncc2F)C1` (stereo unspecified), the INHIBITION was 42.5%.
`O=S(=O)(NC[C@H]1OC[C@@H](NCc2cccs2)[C@@H]1O)c1ccccc1` was tested, and the INHIBITION was 51%.
With `Cc1ccc(C)c(C(=O)Nc2ccc(OC3CCN(C)CC3)cc2)c1` the INHIBITION was 55.8%.
`CCN1CC(COC(=O)c2cccc(Br)c2)CC1=O` (stereo unspecified) gave an INHIBITION of 16.8%.
For `O=C1CC(c2ccncc2)C2(CCN(C(=O)c3cccs3)CC2)N1` (stereo unspecified), the INHIBITION was 73%.
Work on `Cc1nc(NCc2scnc2-c2ccccc2)cc(C2CCNCC2)n1` yielded an INHIBITION of 24.3%.
Work on `COc1ncccc1CN1C[C@@H]2COC[C@]2(CNC(=O)c2ccno2)C1` yielded an INHIBITION of 29%.
With `Cc1nc[nH]c1CN1CCOC(c2ccc(Cl)c(Cl)c2)C1` (stereo unspecified) the INHIBITION was 69.4%.
`CCCN1CCC(NC(=O)NCCc2nc(CC)c(C)s2)CC1` was tested, and the INHIBITION was 26.8%.
For `COc1ccc(OC2CCN(C(=O)CCc3nc(Cl)n[nH]3)CC2)cc1`, the INHIBITION was 28.4%.
Molecule `Cc1noc(C)c1CNC(C(=O)N1CCOCC1)C(C)C` (stereo unspecified) has an INHIBITION of 22.2%.
`CN1CCc2[nH]cnc2C12CCN(C(=O)CCc1cccs1)CC2` was tested, and the INHIBITION was 31.9%.
`O=C(c1c[nH]c(=O)[nH]1)N1CCCC2(CCC(=O)N(C3CCCC3)C2)C1` (stereo unspecified) showed an INHIBITION of 37.7%.
Molecule `CCC(C)(CC(=O)O)NC(=O)Cc1ccccc1Br` (stereo unspecified) has an INHIBITION of -49.7%.
Molecule `C=C(C)COc1ccc(C(=O)N(C)C(C)c2ccon2)cc1` (stereo unspecified) has an INHIBITION of -1.38%.
Work on `Cc1noc(CN(C)Cc2ccc3c(c2)OCO3)n1` yielded an INHIBITION of 19.2%.
Work on `Cc1nn(C)c2nc(N(Cc3ccccn3)CC3CCCO3)sc12` (stereo unspecified) yielded an INHIBITION of 3.17%.
`CC(=O)N1CCc2[nH]cnc2C12CCN(C(=O)Cc1ccccn1)CC2` gave an INHIBITION of 8.31%.
With `CC(=O)c1ccc(N2CCN(C(=O)c3cnn4c3OCCC4)CC2)cc1` the INHIBITION was 16%.
For `Cc1nn(C)c(C)c1CN(C)C(=O)c1cc(NC(=O)C2CC2)n(C)n1`, the INHIBITION was 44.05%.
`CN(C(=O)c1cccc2[nH]ncc12)C1CCN(c2ccccn2)CC1` gave an INHIBITION of 59.7%.
Work on `Cc1ccc(C(=O)N2CCCC3(CCCC(=O)N3C)C2)cc1F` (stereo unspecified) yielded an INHIBITION of 15.7%.
With `CCn1nc(C)c2nc(C)nc(NCCc3ccccc3)c21` the INHIBITION was 46.4%.
`O=c1n(CCNCc2cccc3ccccc23)nc2ccccn12` showed an INHIBITION of 28.8%.
For `CCN1CCCC1CNC(=O)CCSc1ccc2c(c1)OCCO2` (stereo unspecified), the INHIBITION was 38.5%.
In the case of `Cn1nc(C2CC2)cc1C(=O)N1CCC(c2nnsc2S(C)(=O)=O)CC1`, the INHIBITION is reported as 18.14%.
`Cc1oc(C(C)C)cc1C(=O)N1C[C@@H]2CC[C@H]1CN(C(=O)N(C)C)C2` showed an INHIBITION of -14.3%.
`CC(C)CN1CC[C@@H]2[C@@H]1CCN2C(=O)N(C)C` was tested, and the INHIBITION was 3.88%.
Molecule `Cc1nc[nH]c1CN(C)Cc1cnn(-c2ccc(F)cc2)c1` has an INHIBITION of -5.22%.
Molecule `CCN(CC)S(=O)(=O)c1ccc2c(c1)N(Cc1ccccn1)C(=O)CS2` has an INHIBITION of 13.1%.
For `Cn1ccnc1C(=O)N1CCOC(Cc2ccccc2Cl)C1` (stereo unspecified), the INHIBITION was 41.2%.
`CSc1ccc(-c2nc(CN3CCC(C(N)=O)CC3)c(C)o2)cc1` showed an INHIBITION of -10.2375%.
Molecule `Cc1ccc(S(=O)(=O)N2C[C@H]3C[C@H](NC(=O)c4ccn(C)n4)[C@H]3C2)cc1` has an INHIBITION of 38.7%.
`O=C(c1cnccn1)N1CCc2c(COCC3CC3)cncc2C1` was tested, and the INHIBITION was 39.2%.
Molecule `Cc1cnn(CC2CCN(CC(O)COc3ccccc3)CC2)c1` (stereo unspecified) has an INHIBITION of 14.5%.
Work on `CSC1(CNC(=O)N(C)Cc2ccc(Cl)s2)CCOCC1` yielded an INHIBITION of 19.1%.
With `Nc1nc(N2CCCCCC2)ncc1C(=O)NCc1ccc(F)c(Cl)c1` the INHIBITION was 43.8%.
In the case of `COCC1c2c(cnn2CC2CCOCC2)CCN1Cc1ccoc1` (stereo unspecified), the INHIBITION is reported as 14.4%.
`CC1CCCN(c2ncc(-c3ccccc3F)c(-c3nccn3C)n2)C1` (stereo unspecified) was tested, and the INHIBITION was 75.45%.
With `Oc1nnc(-c2ccccc2)c2sc(N3CCCCC3)nc12` the INHIBITION was 57%.
In the case of `O=C(NCCCn1cncn1)c1ccc(-c2ccccc2)[nH]c1=O`, the INHIBITION is reported as -12.9%.
Work on `COC(=O)C1(NCC(=O)Nc2cc(C)ccc2OC)CCCCC1` yielded an INHIBITION of 5.11%.
Molecule `O=C(NCC1(O)COCCN(Cc2cccc(O)c2)C1)c1cscn1` (stereo unspecified) has an INHIBITION of -19.7%.
Work on `Cc1ccc(O)c(CNc2cccc(OCCF)c2)n1` yielded an INHIBITION of 9.91%.
With `Cc1nc(CNC2CCc3nc(C(C)C)nn3C2)oc1C` (stereo unspecified) the INHIBITION was 75.2%.
With `C[C@]1(O)CCN(Cc2nccs2)C[C@@H]1Oc1cccc(F)c1` the INHIBITION was 26.3%.
In the case of `CN1C(=O)CC(c2ccncc2)C12CCN(c1ncccn1)CC2` (stereo unspecified), the INHIBITION is reported as 29.4%.
For `Cn1cc(N2CC3(COCCN(Cc4ccsc4)C3)OCC2=O)cn1` (stereo unspecified), the INHIBITION was 18.2%.
Molecule `Cc1ccc(S(=O)(=O)N2C[C@H]3C[C@H](NC(=O)C(C)C)[C@H]3C2)cc1` has an INHIBITION of 19.6%.
`Cn1nc2c(c1NC(=O)c1ccc(Cl)s1)CCC2` showed an INHIBITION of -57.9%.
`O=C(N[C@@H]1CC[C@@H](n2ccnc2)[C@@H]1O)c1cc2c(s1)CCC2` showed an INHIBITION of 9.93%.
`Cc1nc(C)n(CC2CCCN2CCOc2cccc(F)c2)n1` (stereo unspecified) was tested, and the INHIBITION was 37.9%.
`CCn1nc(C)c2nc(C(C)C)nc(N3CCCC3)c21` gave an INHIBITION of 15.4%.
Work on `Cc1ccc(-c2cc(N)c(=O)n(C(C)C(N)=O)n2)o1` (stereo unspecified) yielded an INHIBITION of -6.88%.
With `CCOc1cc(-c2cc(=O)n3c(n2)CCCCC3)ccc1O` the INHIBITION was -6.09%.
With `Cc1ccnn1CC(=O)N(C)Cc1ccc(-n2cccn2)cc1` the INHIBITION was 21.8%.
Molecule `CC(C)CNc1cc(-c2c[nH]nc2C2CCN(C(=O)C3CC3)C2)ccn1` (stereo unspecified) has an INHIBITION of 86%.
`O=C(Nc1cccc(CN2CCOC2=O)c1)N1CCCC1` was tested, and the INHIBITION was 53.8%.
For `Nc1cc2c(nn1)CCN(C(=O)c1cccc3c1OCO3)C2`, the INHIBITION was -16%.
`CN(Cc1ccc(O)cc1)C(=O)NCc1nnc2n1CCCCC2` showed an INHIBITION of -9.76%.
`COCCCN1CCCN(C(C)C(=O)Nc2cccc(I)c2)CC1` (stereo unspecified) gave an INHIBITION of 85.1%.
Work on `Cc1ncc(CN2CCC(O)(c3ccccc3F)CC2)cn1` yielded an INHIBITION of -4.675%.
With `Cc1noc(C2CCCN(C(=O)c3ccc(Br)o3)C2)n1` (stereo unspecified) the INHIBITION was 60.5%.
`Cc1cnn(CC2CN(CC(=O)Nc3cc(C)on3)CCO2)c1` (stereo unspecified) gave an INHIBITION of 16.85%.
Work on `CCC(=O)N1CCN(C(=O)NCCOc2ccc3c(c2)CCC3)CC1` yielded an INHIBITION of 30.2%.
Molecule `CCOC1COC2(CCN(S(=O)(=O)c3cccc(F)c3)CC2)C1` (stereo unspecified) has an INHIBITION of 29.6%.
`CCCc1n[nH]c(C2CN(CCC(F)(F)F)CCO2)n1` (stereo unspecified) was tested, and the INHIBITION was 29.7%.
Work on `Cc1nc(N2CC[C@@H](c3ccc4ccccc4c3)[C@H](O)C2)no1` yielded an INHIBITION of 31.2%.
Work on `Cc1nc(C)c(CN2CCC(N(C)Cc3noc(C4CC4)n3)C2)s1` (stereo unspecified) yielded an INHIBITION of -19.9%.
`COc1cc(C(C)=O)ccc1OCCNCc1ccco1` was tested, and the INHIBITION was 5.67%.
`CCC[C@@H]1CN(C(=O)c2ccccc2-c2ccccc2)C[C@H]1N(C)C` showed an INHIBITION of 31.7%.
Molecule `O=C(O)c1cc(-c2cccs2)nc2c(Br)cnn12` has an INHIBITION of 15.9%.
With `CCc1cnc(N)nc1NCc1ccc(OC)cc1OC` the INHIBITION was 73.8%.
Molecule `CCc1nc(CSC2CCCN(c3cnn(C)c3)C2=O)cs1` (stereo unspecified) has an INHIBITION of 29%.
For `CN(C)c1ccc(CNCc2cnc(N3CCOCC3)nc2)cn1`, the INHIBITION was 12.6%.
For `CN(C)C(=O)c1cn[nH]c1C1CCCN1Cc1c[nH]cn1` (stereo unspecified), the INHIBITION was 18.4%.
`CC(C)Nc1cccc(CNC(=O)N2CCCC2)c1` gave an INHIBITION of 24.2%.
Work on `COCCN1CC(=O)c2sc(NC(C)C)nc2C1` yielded an INHIBITION of 39.7%.
In the case of `CC(=O)N1CCC2(CCCN(S(=O)(=O)c3ccc(F)cc3)C2)C1` (stereo unspecified), the INHIBITION is reported as -4.82%.
`Cc1ccc(CCNc2ncnc3sc4c(c23)CCNC4)o1` showed an INHIBITION of -158%.
Molecule `Cn1cc(NC(=O)c2cccc(Cl)c2)c(=O)n(C)c1=O` has an INHIBITION of 56.1%.
Molecule `CCN1CC(C(=O)NCc2cccnc2-n2cccn2)CC1=O` (stereo unspecified) has an INHIBITION of -10.1%.
For `Cc1cc(=O)n(CC(=O)NC(C)C)c(Nc2ccc(F)c(C)c2)n1`, the INHIBITION was 64.2%.
Work on `CC(=O)N1CCCC2(C1)CN(C(=O)Cc1ccccc1)CCO2` (stereo unspecified) yielded an INHIBITION of 41.6%.
In the case of `Cc1nn(C)c2c(=O)n(Cc3ccc(C#N)cc3)nnc12`, the INHIBITION is reported as 8.15%.
For `CCS(=O)(=O)N1CCC2(CC1)COC(COc1cccnc1)C2` (stereo unspecified), the INHIBITION was 5.63%.
`Cc1nc(CN2CCCC(Cn3cc(CCO)nn3)C2)c[nH]1` (stereo unspecified) was tested, and the INHIBITION was 18.5%.
`CCc1cc(C(F)(F)F)c2c(C3CCN(C(=O)COC)CC3)noc2n1` was tested, and the INHIBITION was 52%.
`Cc1ccccc1N1CCN(C(=O)CC(C)C)CC1` showed an INHIBITION of 56.5%.
`Fc1ccc(CN2CCO[C@H]3[C@H](OCC4CC4)CC[C@@H]32)cc1` showed an INHIBITION of -30.8%.
With `COc1cccc(CN2CCCC2c2cncc(Nc3nncs3)n2)c1` (stereo unspecified) the INHIBITION was -29.9%.
`CC(C)Cc1nc(CSC2CCCN(c3cnn(C)c3)C2=O)no1` (stereo unspecified) showed an INHIBITION of 20.1%.
Molecule `Cc1ccc(C(=O)N2CCC3(CCC(=O)N(CC(N)=O)C3)CC2)cc1` has an INHIBITION of 36.8%.
In the case of `Cc1nc(Nc2cnccn2)cc(C2CN(C(C)C)C2)n1`, the INHIBITION is reported as -21.4%.
Molecule `N#Cc1ccc(NCC(=O)Nc2ccn(Cc3cccnc3)n2)cc1` has an INHIBITION of 41.4%.
With `COCC1CN(Cc2ccc(C)s2)Cc2nnn(C)c21` (stereo unspecified) the INHIBITION was 21.4%.
With `c1cc(CN2CCOCC3(C2)CN(Cc2nccs2)CCO3)ccn1` (stereo unspecified) the INHIBITION was 34.4%.
`O=C(C1CCC1)N1CCC(c2ncc3c(n2)CCNC3)CC1` was tested, and the INHIBITION was -12.9%.
`Cc1cnn(C2CCCN(C(=O)c3ccc(OCC4CC4)nc3)C2)c1` (stereo unspecified) gave an INHIBITION of 13.483%.
`CN1CC(C(=O)NCCc2ccc3c(c2)OCO3)CC1=O` (stereo unspecified) gave an INHIBITION of 20%.
Work on `COCCN1CCc2c(cnc(-c3ccccc3)c2C(=O)O)C1` yielded an INHIBITION of 36.4%.
`O=C(c1ccc[nH]1)N1CCC2(CC1)CC(Oc1cccnc1)CO2` (stereo unspecified) was tested, and the INHIBITION was 22.5%.
Molecule `O=C(C1CNCCN1C(=O)CCOc1ccccc1)N1CCCC1` (stereo unspecified) has an INHIBITION of -27.5%.
`Cc1ccc(C(=O)N2CCC[C@@H]2Cn2nnc3c(O)nc(C)nc32)cc1` showed an INHIBITION of 23.4%.
